TDP1 cell noCPT: qHTS for Inhibitors of human tyrosyl-DNA phosphodiesterase 1 (TDP1): qHTS in cells in absence of CPT | 420,000 compounds, 15% hits | Potency, µM (top dose mostly 46.2 µM), without a hit: top-dose activity change, negative = growth inhibition, hits mostly inhibitors | DT40 Tdp1-/- hTDP1 cells, no CPT, ATP luminescence, 48 h | AID 686978, 2013; also: potency is read from the fitted curve at half-maximal effect; nearly all actives have a fitted effect of over 55% in size
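Growth kinetics read by CellTiter-Glo luminescence after ≥48 hr at 37 °C. Cells: DT40 Tdp1-/- stably carrying human TDP1, 400 per well, compound exposure in the absence of CPT (DMSO vehicle).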
HT1080-NT tox: qHTS for induction of synthetic lethality in tumor cells producing 2HG: qHTS for the HT-1080-NT fibrosarcoma cell line; HT-1080-NT fibrosarcoma viability, CellTiter-Glo ATP luminescence, 48 h; Potency, µM (titrated, usually from 46.1 µM), for the others: top-dose activity, negative = less viability, hits mostly cytotoxic; 360,000 compounds, 1.6% hits;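 also: NT is the 2HG producing partner of a matched IDH1 knockdown line; potency is read from the fitted curve at half-maximal effect; 0% = DMSO-treated cells and -100% = media-only wells without cells; nearly all actives have a fitted effect of over 55% in size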
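Read-out is CellTiter-Glo luminescence after 10 minutes at room temperature, following 48 hours' compound treatment of HT-1080-NT cells (750 cells/well, RPMI, 5% FBS, 37 degrees C).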
HT1080 IDH1KD tx: qHTS for induction of synthetic lethality in tumor cells producing 2HG: qHTS for the HT-1080-IDH1KD cell line; HT-1080 IDH1 knockdown viability, ATP luminescence, 48 h; Potency, µM (series often up to 46.1 µM), without a hit: at the top dose activity, negative = toxicity, most hits filed as cytotoxic; 360,000 compounds, 2% hits;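 also: potency is read from the fitted curve at half-maximal effect; 0% = DMSO wells and -100% = cell-free medium wells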
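Using the IDH1-knockdown HT-1080 line run in the same batch and compound series as the NT line, viability after 48 h at 37 °C was determined by CellTiter-Glo luminescence and expressed as % activity.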
IL1B secr inh: qHTS for Inhibitors of Inflammasome Signaling: IL-1-beta AlphaLISA Primary Screen; THP-1 LPS/ATP IL-1B secretion, AlphaLISA, 16 h; stronger effect = lower value; activity change, % at 57.5 µM; 360,000 compounds, 4.7% hits; AID 743279, 2014; in the data active = activity change below about -50%; inconclusive = mostly about -30% to -49%
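THP-1 cells pretreated 1 hr with compounds (up to 57.5 uM final), then stimulated with LPS (250 ng/mL final) plus ATP (1.25 mM final); secreted IL-1B measured by AlphaLISA after 16 hr, decreased signal indicating inhibition.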
DT40 TDP1 CPT: qHTS for Inhibitors of human tyrosyl-DNA phosphodiesterase 1 (TDP1): qHTS in cells in presence of CPT; chicken DT40 Tdp1-/-;hTDP1 cells + 20 nM CPT, ATP luminescence, 48 h; Potency, µM (highest dose often 46.2 µM), for the others: top-dose activity change, negative = growth inhibition, usual class: inhibitors; 420,000 compounds, 12% hits; also: potency is read from the fitted curve at half-maximal effect; nearly all actives have a fitted effect of over 55% in size
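Chicken DT40 Tdp1-/- cells stably complemented with human TDP1 were seeded at 400 cells/well in medium containing 20 nM camptothecin, exposed to pin-transferred compounds, and grown at 37 °C for at least 48 hr. Viability was read as ATP luminescence.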
* marks the source's active call; other numbers are inactive results; [ ] = remark or other dose. Shown are actives, neighbours in structure and some others; about 19% of the full set was active somewhere. Unless noted, calls follow the shape of the dose curve; as a rule, active = well fitted curve in the direction sought with a large enough effect; inconclusive = small, poorly fitted or top-dose-only effect, or another doubt; inactive = no such curve, though single readings can be large; an effect the other way counts as inactive or inconclusive. Unless noted, % is scaled to controls: 0 for no effect and ±100 for the full control effect.

`O=S(=O)(Nc1ccc(S(=O)(=O)N2CCOCC2)cc1)c1ccccc1` gave TDP1 cell noCPT -24%, HT1080-NT tox 6%, HT1080 IDH1KD tx 1%, IL1B secr inh 7 and DT40 TDP1 CPT 0%.
COC(=O)[C@@H](NCc1cccc(CN([C@H](C(=O)OC)C(C)C)S(C)(=O)=O)c1)C(C)C was read as TDP1 cell noCPT inconclusive, HT1080-NT tox 12%, HT1080 IDH1KD tx 9%, IL1B secr inh 0 and DT40 TDP1 CPT inconclusive.
For Cc1c(C(=O)Nc2ccc(Nc3ccccc3)cc2)cccc1[N+](=O)[O-] the results were TDP1 cell noCPT 8.2µM*, HT1080-NT tox -19%, HT1080 IDH1KD tx -17%, IL1B secr inh inconclusive and DT40 TDP1 CPT 9.2µM*.
Screening COc1ccc(NS(=O)(=O)c2ccc(S(=O)(=O)N3CCCC3)cc2)cc1Cl returned TDP1 cell noCPT inconclusive, HT1080-NT tox 16%, HT1080 IDH1KD tx 8%, IL1B secr inh -3 and DT40 TDP1 CPT -28%.
`CC1CN(C(=O)Cn2cnc3c2c(=O)n(C)c(=O)n3C)CC(C)O1` (stereo not drawn) gave TDP1 cell noCPT -8%, HT1080-NT tox 6%, HT1080 IDH1KD tx -1%, IL1B secr inh 23 and DT40 TDP1 CPT 4%.
`CCN(CC)S(=O)(=O)c1ccc(/C=C/C(=O)Nc2ccc(N3CCOCC3)cc2)cc1` gave TDP1 cell noCPT 21µM*, HT1080-NT tox -27%, HT1080 IDH1KD tx -15%, IL1B secr inh -7 and DT40 TDP1 CPT inconclusive.
For Cc1ccc(NC(=O)CSc2ccccc2)cc1S(=O)(=O)N1CCCCC1 the results were TDP1 cell noCPT inconclusive, HT1080-NT tox 5%, HT1080 IDH1KD tx -20%, IL1B secr inh -26 and DT40 TDP1 CPT 15µM*.
For Cc1c(C(=O)N2CCN(c3ccccc3F)CC2)sc2ncn(CC(=O)N3CCOCC3)c(=O)c12 the results were TDP1 cell noCPT -28%, HT1080-NT tox 1%, HT1080 IDH1KD tx 8%, IL1B secr inh -2 and DT40 TDP1 CPT -3%.
O=C(C[C@H]1CC[C@H](NC(=O)C2CCOCC2)[C@@H](CO)O1)NCc1ccncc1 was read as TDP1 cell noCPT 1%, HT1080-NT tox 21%, HT1080 IDH1KD tx 20%, IL1B secr inh 11 and DT40 TDP1 CPT 4%.
For Cn1ncc2c(N3CCOCC3)ncnc21 the results were TDP1 cell noCPT -18%, HT1080-NT tox -27%, HT1080 IDH1KD tx 2%[9.24 µM], IL1B secr inh -11 and DT40 TDP1 CPT -25%.
Screening CCOC(=O)C1CCN(c2nc3ccccc3nc2C(C#N)C(=O)OC(C)COC)CC1 (stereo not drawn) returned TDP1 cell noCPT 18µM*, HT1080-NT tox -4%, HT1080 IDH1KD tx -2%, IL1B secr inh -2 and DT40 TDP1 CPT 21µM*.
For O=C(CSc1ccc(-c2ccncc2)nn1)c1ccc(Cl)cc1 the results were TDP1 cell noCPT -19%, HT1080-NT tox 16%, HT1080 IDH1KD tx 18%, IL1B secr inh 2 and DT40 TDP1 CPT -23%.
Screening Cc1ccc(NC(=O)COC(=O)CCc2c(C)nc3ncnn3c2C)cc1C returned TDP1 cell noCPT -15%, HT1080-NT tox 4%, HT1080 IDH1KD tx 9%, IL1B secr inh 20 and DT40 TDP1 CPT -26%.
For CCOC(=O)c1cnc2cc(Cl)c(OC)cc2c1Nc1ccc(Br)cc1C the results were TDP1 cell noCPT -21% and DT40 TDP1 CPT -21%.
Screening O=C(/C=C/c1ccc2c(c1)OCCO2)c1ccccc1 returned TDP1 cell noCPT 16µM*, HT1080-NT tox -5%, HT1080 IDH1KD tx -12%, IL1B secr inh inconclusive and DT40 TDP1 CPT inconclusive.
For COC(Cc1ccccc1N1CCCC1=O)OC the results were TDP1 cell noCPT -4%, HT1080-NT tox 23%, HT1080 IDH1KD tx 16%, IL1B secr inh 1 and DT40 TDP1 CPT 0%.
Screening Cn1ncc2c(N3CCN(c4ccccc4Cl)CC3)ncnc21 returned TDP1 cell noCPT 21µM* and DT40 TDP1 CPT inconclusive.
For Cc1ccc(S(=O)(=O)N2C[C@@H]3[C@H]4CC[C@H](C4)[C@@H]3[C@@H](C)[C@@H]2c2ccn(Cc3ccccc3)c2)cc1 the results were TDP1 cell noCPT inconclusive, HT1080-NT tox -12%, HT1080 IDH1KD tx -20%, IL1B secr inh 0 and DT40 TDP1 CPT inconclusive.
NS(=O)(=O)c1cccc(NC(=O)CCCNC(=O)c2ccc(Cl)cc2)c1 was read as TDP1 cell noCPT 10%, HT1080-NT tox 1%, HT1080 IDH1KD tx 1%, IL1B secr inh 98 and DT40 TDP1 CPT 4%.
Screening CO[C@H]1C[C@@H]2CC[C@@H](C)[C@@](O)(O2)C(=O)C(=O)N2CCCC[C@H]2C(=O)O[C@H]([C@H](C)C[C@@H]2CC[C@@H](O)[C@H](OC)C2)CC(=O)[C@H](C)/C=C(\C)[C@@H](O)[C@@H](OC)C(=O)[C@H](C)C[C@H](C)/C=C/C=C/C=C/1C returned TDP1 cell noCPT inconclusive and DT40 TDP1 CPT 4.5µM*.
Screening CC1(C(=O)Nc2ccc3c(c2)OCCO3)CCN1C(=O)c1cccc(F)c1 (stereo not drawn) returned TDP1 cell noCPT -3%, HT1080-NT tox 6%, HT1080 IDH1KD tx 1%, IL1B secr inh -7 and DT40 TDP1 CPT -6%.
Screening COc1ccc(S(=O)(=O)N(CC(=O)NCc2ccc(C)cc2)c2ccc(Cl)cc2)cc1 returned TDP1 cell noCPT -21% and DT40 TDP1 CPT -12%.
For COc1cccc(-c2nc(S(=O)(=O)c3ccc(C)cc3)c(N3CCCCC3)o2)c1 the results were TDP1 cell noCPT 18µM* and DT40 TDP1 CPT 21µM*.
O=C(CCC(=O)c1cccs1)NNC(=O)c1cccc(Cl)c1 was read as TDP1 cell noCPT 23µM*, HT1080-NT tox -15%, HT1080 IDH1KD tx -5%, IL1B secr inh 22 and DT40 TDP1 CPT inconclusive.
For O=C(COC(=O)c1ccccc1OCc1ccc(Cl)cc1)NC1CC1 the results were TDP1 cell noCPT -20%, HT1080-NT tox 9%, HT1080 IDH1KD tx 9%, IL1B secr inh 6 and DT40 TDP1 CPT inconclusive.
Cc1ccc(-c2[nH]n3c(=O)c4c(nc3c2C)CCCC4)cc1 was read as TDP1 cell noCPT inconclusive, HT1080-NT tox 4%, HT1080 IDH1KD tx -2%, IL1B secr inh 13 and DT40 TDP1 CPT inconclusive.
`C#CCN1C(=O)S/C(=C/c2cc(C)n(CC)c2C)C1=O` gave TDP1 cell noCPT 21µM*, HT1080-NT tox -2%, HT1080 IDH1KD tx 0%, IL1B secr inh -6 and DT40 TDP1 CPT inconclusive.
`CCOC(=O)Cn1c(S(=O)(=O)Cc2ccc(Cl)cc2)nc(-c2ccccc2)c1-c1ccccc1` gave TDP1 cell noCPT 16µM*, HT1080-NT tox inconclusive, HT1080 IDH1KD tx inconclusive, IL1B secr inh -4 and DT40 TDP1 CPT 18µM*.
